Screens as filed in PubChem BioAssay.
bovine MsrA act – bovine methionine sulfoxide reductase A activation | purified bovine MsrA, absorbance read-out | activation, % at 10.6 µM | hit rate 0.3% among 360,000 | AID 602163; in the data active = activation above about 7.5%
MsrA inh – bovine MsrA inhibition | purified bovine MsrA, absorbance read-out | inhibition, % at 15.5 µM | hit rate 0.75% among 360,000 | AID 651718; in the data active = inhibition above about 4.5%
NadD inh – blocks S. aureus nicotinate mononucleotide adenylyltransferase | purified NadD enzyme, colorimetric absorbance read-out | inhibition, % at 20 µM | hit rate 0.78% among 360,000; in the data active = inhibition above about 26%
rCAG binder – r(CAG) repeat RNA binding; TO-PRO-1 dye displacement fluorescence; inhibition, % at 3 µM; hit rate 1.3% among 370,000;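 active = inhibition above the plate cutoff, the mean of all test compounds on that plate plus 3 SD, cut at about 35% in these data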;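 note: higher means more dye released from RNA so lower well fluorescence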
MsrA activ conf – bovine methionine sulfoxide reductase A activation confirmed. shares compounds with bovine MsrA act. purified bovine MsrA, absorbance read-out. activation, % at 10.6 µM. hit rate 12% among 1,000; in the data active = activation above about 4%;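 note: enzyme coupled to thioredoxin and thioredoxin reductase with NADPH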
Each line names hits and unclear results; the compound was inactive in the other large screens (follow-up assays come after a bar, where shown); ! = not confirmed by another sample. This is a sample that favours compounds with a hit; in the whole collection about 2.7% have one here.

Cc1ccc2[nH]c3c(c2c1)CN(C(=O)CN1CCN(c2ccccn2)CC1)CC3	bovine MsrA act 10 | MsrA activ conf 4.0
COc1ccc(NC(=O)Nc2nnc(-c3ccco3)s2)cc1	none
Nc1ccc(C(=O)N/N=C/c2ccc(N3CCOCC3)s2)cc1	none
Cc1ccc(Cn2nnc3c(=O)[nH]c(C4CCN(C(=O)Cc5cccs5)CC4)nc32)cc1	bovine MsrA act 7.7 | MsrA activ conf inactive
S=C1NCCN1CC1CCN(CCCC2CCCC2)CC1	none
CCN(CCNCC(O)COc1ccccc1C(C)C)c1cccc(C)c1 (centres undefined)	none
Cn1c(Oc2ccncc2)nc2cc(-c3ccsc3)sc2c1=O	bovine MsrA act 15.1 | MsrA activ conf inactive
CCOC(=O)C1=C(C)NC(C)=C(C(=O)OCC)C1C(=O)OCC(=O)NC1CCCCC1	none
CCN1CCN(Cc2ccc(NC(=O)c3ccc(C)c(NC(=O)C[C@@H]4NC(=O)[C@H](Cc5ccccc5)NC4=O)c3)cc2C(F)(F)F)CC1	bovine MsrA act 7.7! | MsrA activ conf inactive
C[C@@H](CSc1ccccc1)CN1CC[C@H](C(C)(C)C)CCC1=O	bovine MsrA act 8.2 | MsrA activ conf inactive
O=C(Nc1nnc([C@H]2C[C@H](O)[C@@H](CO)O2)s1)Nc1ccc(F)cc1F	bovine MsrA act 7.8 | MsrA activ conf inactive
O=C(CCCn1c(=S)[nH]c2cc3c(cc2c1=O)OCO3)N1CCN(c2ccccc2)CC1	none
Cc1ccc(C)c2nc3sc(C(=O)N4CCOCC4)c(N)c3cc12	bovine MsrA act 8.8 | MsrA activ conf 4.9
O=C(N/N=C/c1sc(=O)[nH]c1-[n+]1ccccc1)c1ccccc1[O-]	none
Cc1ccccc1-n1sc2cc(F)ccc2c1=O	bovine MsrA act 15 | MsrA activ conf 9.7
Cc1ccc(NC(=O)CN(C)C(=O)C(Sc2ccccc2)c2ccccc2)cc1 (centres undefined)	none
COC1=CC(=O)c2nc(Cl)ccc2C1=O	bovine MsrA act 12 | MsrA activ conf 7.5
C#Cc1cccc(Nc2nc(NC(C)C)nc3ccsc23)c1	none
CC(=Cc1ccccc1)C=C1SC(=S)N(CCCC(=O)Nc2ccc(C(=O)O)cc2)C1=O	none
COC(=O)c1cc2c(c3c4cc(C)ccc4n(S(=O)(=O)c4ccc(C)cc4)c13)C(=O)N(Cc1ccc(N(C)C)cc1)C2	none (no result: bovine MsrA act, NadD inh)
O=C(NCc1ccccc1F)C1CC(=O)N(c2ccc3c(c2)OCCO3)C1 (centres undefined)	bovine MsrA act 9.5 | MsrA activ conf inactive
Cn1c(N=Nc2ccccc2)nc2ccccc21	bovine MsrA act 7.7 | MsrA activ conf inactive
COc1ccc(NC(=S)NCC2CCCO2)c(C)c1 (centres undefined)	none
Cc1cc(NC(=O)CCCC(=O)NCc2cccs2)no1	bovine MsrA act 7.9 | MsrA activ conf inactive
COc1ccc(OC)c(-c2csc(CCn3nc(C)cc3C)n2)c1	none
COc1ccc(N(CC(=O)Nc2cc(C)ccc2C)S(=O)(=O)c2c(C)[nH]c(=O)[nH]c2=O)cc1	none
C[C@@H](CCCCC1(C)OCCO1)CCC(=O)N(c1ccccc1)c1ccccc1	none (no result: bovine MsrA act, MsrA inh, NadD inh)
CC(=O)c1cc(F)c(N2CCCCCC2)cc1C	none
COc1ccccc1/C=C/C(=O)NCc1ccccn1	none
CN1CCN(C(=O)CN(c2cccc(Cl)c2)S(=O)(=O)c2ccccc2)CC1	bovine MsrA act 11 | MsrA activ conf inactive
Cc1ccc(Nc2n[nH]c(=S)s2)c(C)c1	bovine MsrA act 10.3 | MsrA activ conf inactive
CCCCOc1ccc(C(=O)N/C(=C/C=C/c2ccccc2)C(=O)NC)cc1	none
CC12CN(C(=O)c3ccccc3)C3(C#N)CC1CCC23C (centres undefined)	bovine MsrA act 13.5 | MsrA activ conf inactive
Cc1cccc(C(=O)Nc2scc(-c3ccc(Br)cc3)c2C(=O)O)c1	none
O=C(O)[C@@H]1Cc2ccccc2N1	bovine MsrA act 8.2 | MsrA activ conf inactive
CCOc1ccc(-c2cccc(NC(=O)COc3ccccc3)c2)nn1	bovine MsrA act 8.8 (no result: MsrA inh, rCAG binder) | MsrA activ conf inactive
C/C(CC(=O)Nc1ccc(Cl)cc1Cl)=N\NC(=O)c1ccco1	bovine MsrA act 8.4 | MsrA activ conf inactive
O=C(NCCCN1CCOCC1)c1ccccc1N1C(=O)[C@@H]2Cc3c([nH]c4ccccc34)C(c3ccc(F)cc3)N2C1=O (some centres undefined)	none
CC(C)CC1NC(=O)N(CC(=O)Nc2ccc3c(c2)OCCO3)C1=O (centres undefined)	bovine MsrA act 13 | MsrA activ conf inactive
Nn1c(SCC(=O)NC2CCCc3ccccc32)nnc1-c1cccs1 (centres undefined)	bovine MsrA act 8.7 | MsrA activ conf inactive
COC(=O)c1cc(C(c2ccccc2O)C2CCC(C)(C)O2)n2ccccc12 (centres undefined)	none (no result: bovine MsrA act, MsrA inh, NadD inh)
COc1ccc(NC(=O)CN2CCCCC2)c([N+](=O)[O-])c1	none
